# According to publication PMC7862700, “An all-to-all approach to the identification of sequence-specific readers for epigenetic DNA modifications on cytosine”:
# What was measured:
# Experiment in all cases: DAPPL (digital affinity profiling via proximity ligation, sequencing); 10 mM Tris-HCl pH 7.5, 50 mM NaCl, 1 mM DTT, 4% glycerol, room temperature, 30 min; GST-TFs on glutathione beads, 16-mer random dsDNA library, 0.1% formaldehyde crosslink after washing; high values mean tight binding
# [1] = target: T1, FEV (Homo sapiens, UniProt Q99581 1-238); settings: protein: recombinant; tags: N-terminal GST; dsDNA, one strand shown
# T1 sequence: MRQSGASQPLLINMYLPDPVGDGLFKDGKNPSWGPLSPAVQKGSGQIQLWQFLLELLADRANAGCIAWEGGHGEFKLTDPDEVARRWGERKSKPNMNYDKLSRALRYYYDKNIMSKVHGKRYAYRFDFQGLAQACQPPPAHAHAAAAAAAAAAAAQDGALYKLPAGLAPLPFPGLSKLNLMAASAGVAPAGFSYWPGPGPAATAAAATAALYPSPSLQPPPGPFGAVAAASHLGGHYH
# Outline: (§1)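 Pools of DNA-barcoded human transcription factors, expressed in yeast as GST fusions on glutathione beads and combined with a tag-only sample, were incubated with 200 nmole of a 16-mer random double-stranded DNA library. Incubation took 30 min at room temperature in Tris/NaCl/DTT/glycerol buffer and was followed by washing, 0.1% formaldehyde crosslinking, proximity ligation (BsaI/T4 ligase, 1 h, 37 °C), PCR amplification and sequencing on an Illumina NextSeq500. Binding signal is the ratio of a hexamer's read frequency for a factor to its frequency for the tag-only sample.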
# [2] = target: ETV5 (Homo sapiens, UniProt P41161 1-510); settings: protein: recombinant; tags: N-terminal GST; dsDNA, one strand shown
# Outline: as §1
# [3] = target: HSF1 (Homo sapiens, UniProt Q00613 1-529); settings: protein: recombinant; tags: N-terminal GST; chain copies: 3; dsDNA, one strand shown
# Outline: as §1
# [4] = target: T2, SPIC (Homo sapiens, UniProt Q8N5J4 1-248); settings: protein: recombinant; tags: N-terminal GST; dsDNA, one strand shown
# T2 sequence: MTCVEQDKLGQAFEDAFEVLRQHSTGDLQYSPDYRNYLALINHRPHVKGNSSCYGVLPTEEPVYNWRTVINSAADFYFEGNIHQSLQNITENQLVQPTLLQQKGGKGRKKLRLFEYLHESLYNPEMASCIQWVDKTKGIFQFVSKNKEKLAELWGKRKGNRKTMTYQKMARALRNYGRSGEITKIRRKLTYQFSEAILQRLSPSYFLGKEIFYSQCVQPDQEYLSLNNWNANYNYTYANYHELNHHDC
# Outline: as §1
# [5] = target: ELF4 (Homo sapiens, UniProt Q99607 1-663); settings: protein: recombinant; tags: N-terminal GST; dsDNA, one strand shown
# Outline: as §1
# [6] = target: T3, ELK4 (Homo sapiens, UniProt P28324-2 1-405); settings: protein: recombinant; tags: N-terminal GST; dsDNA, one strand shown
# T3 sequence: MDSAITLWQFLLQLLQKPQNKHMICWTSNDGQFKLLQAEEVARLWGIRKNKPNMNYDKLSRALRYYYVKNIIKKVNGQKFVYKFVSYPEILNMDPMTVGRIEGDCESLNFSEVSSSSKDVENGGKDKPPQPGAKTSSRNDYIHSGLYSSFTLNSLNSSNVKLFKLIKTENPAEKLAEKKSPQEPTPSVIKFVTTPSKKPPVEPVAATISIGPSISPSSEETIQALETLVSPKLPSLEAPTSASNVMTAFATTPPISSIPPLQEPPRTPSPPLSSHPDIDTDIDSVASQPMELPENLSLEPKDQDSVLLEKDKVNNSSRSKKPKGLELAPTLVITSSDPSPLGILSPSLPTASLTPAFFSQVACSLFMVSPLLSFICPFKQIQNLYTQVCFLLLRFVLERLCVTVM
# Outline: as §1
# [7] = target: T4, ETV2 (Homo sapiens, UniProt O00321 1-342); settings: protein: recombinant; tags: N-terminal GST; dsDNA, one strand shown
# T4 sequence: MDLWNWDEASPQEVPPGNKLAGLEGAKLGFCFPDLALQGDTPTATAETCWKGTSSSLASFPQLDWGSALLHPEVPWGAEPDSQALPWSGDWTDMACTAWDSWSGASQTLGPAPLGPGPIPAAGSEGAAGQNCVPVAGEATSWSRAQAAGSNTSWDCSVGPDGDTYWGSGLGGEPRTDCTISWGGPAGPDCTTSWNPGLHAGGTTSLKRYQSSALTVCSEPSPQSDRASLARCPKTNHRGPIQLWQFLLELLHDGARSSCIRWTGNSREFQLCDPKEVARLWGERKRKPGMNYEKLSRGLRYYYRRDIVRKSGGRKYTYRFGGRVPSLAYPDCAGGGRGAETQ
# Outline: as §1
# [8] = target: T5, ELF3 (Homo sapiens, UniProt P78545 1-371); settings: protein: recombinant; tags: N-terminal GST; dsDNA, one strand shown
# T5 sequence: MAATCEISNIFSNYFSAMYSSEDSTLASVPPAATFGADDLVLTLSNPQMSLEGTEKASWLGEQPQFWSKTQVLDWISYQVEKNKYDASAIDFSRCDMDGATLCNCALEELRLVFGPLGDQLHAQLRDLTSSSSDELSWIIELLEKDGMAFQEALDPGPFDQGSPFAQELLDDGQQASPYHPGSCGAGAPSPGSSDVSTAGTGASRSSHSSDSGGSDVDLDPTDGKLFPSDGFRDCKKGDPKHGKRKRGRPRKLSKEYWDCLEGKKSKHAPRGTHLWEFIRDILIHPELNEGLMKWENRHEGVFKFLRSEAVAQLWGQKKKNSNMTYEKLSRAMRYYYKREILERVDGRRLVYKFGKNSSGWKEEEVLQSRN
# Outline: as §1
# [9] = target: CRX (Homo sapiens, UniProt O43186 1-299); settings: protein: recombinant; tags: N-terminal GST; dsDNA, one strand shown
# Outline: as §1
# [10] = target: ETV1 (Homo sapiens, UniProt P50549 1-477); settings: protein: recombinant; tags: N-terminal GST; dsDNA, one strand shown
# Outline: as §1
# Chain of ELF4 (Q99607 whole entry): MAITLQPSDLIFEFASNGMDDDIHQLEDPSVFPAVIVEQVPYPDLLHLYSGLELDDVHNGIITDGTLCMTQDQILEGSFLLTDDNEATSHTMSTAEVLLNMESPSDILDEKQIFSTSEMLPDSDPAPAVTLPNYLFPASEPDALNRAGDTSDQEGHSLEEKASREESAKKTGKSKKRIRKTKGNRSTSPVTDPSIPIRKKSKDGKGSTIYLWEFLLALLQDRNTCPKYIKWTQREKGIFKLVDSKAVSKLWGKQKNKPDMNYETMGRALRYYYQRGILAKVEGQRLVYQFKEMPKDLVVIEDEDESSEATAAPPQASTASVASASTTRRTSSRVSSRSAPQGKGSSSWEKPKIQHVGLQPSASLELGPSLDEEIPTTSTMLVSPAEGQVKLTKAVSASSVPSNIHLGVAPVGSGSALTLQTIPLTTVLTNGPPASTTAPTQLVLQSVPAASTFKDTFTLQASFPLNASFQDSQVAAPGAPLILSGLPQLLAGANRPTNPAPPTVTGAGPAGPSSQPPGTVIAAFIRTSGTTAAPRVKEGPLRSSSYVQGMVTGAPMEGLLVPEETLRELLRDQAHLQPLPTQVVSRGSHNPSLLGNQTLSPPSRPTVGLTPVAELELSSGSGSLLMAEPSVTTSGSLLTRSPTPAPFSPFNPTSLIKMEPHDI
# Chain of HSF1 (Q00613 whole entry): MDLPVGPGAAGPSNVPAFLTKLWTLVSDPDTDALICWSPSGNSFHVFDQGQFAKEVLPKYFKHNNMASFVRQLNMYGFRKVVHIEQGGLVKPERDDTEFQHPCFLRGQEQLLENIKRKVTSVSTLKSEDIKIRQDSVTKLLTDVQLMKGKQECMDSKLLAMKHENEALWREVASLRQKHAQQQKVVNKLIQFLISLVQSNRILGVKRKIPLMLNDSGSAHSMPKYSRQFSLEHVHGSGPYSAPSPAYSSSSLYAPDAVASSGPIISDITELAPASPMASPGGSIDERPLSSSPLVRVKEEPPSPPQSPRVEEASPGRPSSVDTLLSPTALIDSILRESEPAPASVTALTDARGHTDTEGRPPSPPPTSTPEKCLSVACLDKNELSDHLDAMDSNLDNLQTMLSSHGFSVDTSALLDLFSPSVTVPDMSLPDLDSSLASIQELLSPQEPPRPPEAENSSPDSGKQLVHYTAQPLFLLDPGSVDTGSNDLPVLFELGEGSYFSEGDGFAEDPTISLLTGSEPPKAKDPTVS
# Chain of ETV1 (P50549 whole entry): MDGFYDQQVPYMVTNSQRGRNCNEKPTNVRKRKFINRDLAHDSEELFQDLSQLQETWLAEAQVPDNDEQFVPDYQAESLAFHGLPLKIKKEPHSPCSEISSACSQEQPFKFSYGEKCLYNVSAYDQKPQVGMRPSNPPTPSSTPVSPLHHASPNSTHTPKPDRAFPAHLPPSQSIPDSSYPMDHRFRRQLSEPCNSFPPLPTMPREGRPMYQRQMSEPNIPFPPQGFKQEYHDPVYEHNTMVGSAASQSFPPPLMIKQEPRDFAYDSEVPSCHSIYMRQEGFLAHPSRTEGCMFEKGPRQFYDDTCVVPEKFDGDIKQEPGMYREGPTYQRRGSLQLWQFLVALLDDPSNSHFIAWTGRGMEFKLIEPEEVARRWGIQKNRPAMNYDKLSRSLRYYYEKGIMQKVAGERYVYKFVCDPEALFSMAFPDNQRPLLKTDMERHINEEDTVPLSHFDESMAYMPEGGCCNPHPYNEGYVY
# Chain of ETV5 (P41161 whole entry): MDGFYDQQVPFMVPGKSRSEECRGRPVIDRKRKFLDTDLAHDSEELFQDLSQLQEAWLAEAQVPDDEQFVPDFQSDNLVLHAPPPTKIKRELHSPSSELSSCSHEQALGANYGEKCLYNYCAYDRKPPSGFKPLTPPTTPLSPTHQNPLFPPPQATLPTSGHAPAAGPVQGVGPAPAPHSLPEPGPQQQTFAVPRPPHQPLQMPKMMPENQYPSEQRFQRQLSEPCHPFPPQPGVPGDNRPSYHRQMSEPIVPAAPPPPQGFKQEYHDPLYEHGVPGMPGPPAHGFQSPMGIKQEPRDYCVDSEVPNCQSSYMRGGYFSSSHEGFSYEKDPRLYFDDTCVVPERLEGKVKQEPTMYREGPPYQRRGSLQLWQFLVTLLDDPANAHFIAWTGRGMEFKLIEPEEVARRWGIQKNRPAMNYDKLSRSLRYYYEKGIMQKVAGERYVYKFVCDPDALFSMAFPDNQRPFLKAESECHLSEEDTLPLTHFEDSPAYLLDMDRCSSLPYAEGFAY
# Chain of CRX (O43186 whole entry): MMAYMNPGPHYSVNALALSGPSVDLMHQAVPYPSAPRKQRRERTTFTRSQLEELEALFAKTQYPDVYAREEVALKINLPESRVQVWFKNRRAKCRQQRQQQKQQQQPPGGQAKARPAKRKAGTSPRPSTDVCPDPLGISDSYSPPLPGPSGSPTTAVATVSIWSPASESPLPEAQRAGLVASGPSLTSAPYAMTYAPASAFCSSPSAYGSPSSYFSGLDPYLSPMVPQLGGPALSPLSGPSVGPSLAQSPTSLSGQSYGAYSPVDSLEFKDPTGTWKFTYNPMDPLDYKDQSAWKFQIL
Sequence,binding signal [1],binding signal [2],binding signal [3],binding signal [4],binding signal [5],binding signal [6],binding signal [7],binding signal [8],binding signal [9],binding signal [10]
TCTTGA,"1.3 fold enrichment (6-mer frequency, TF over GST control)","1.14 fold enrichment (6-mer frequency, TF over GST control)","1.61 fold enrichment (6-mer frequency, TF over GST control)","1.21 fold enrichment (6-mer frequency, TF over GST control)","1.33 fold enrichment (6-mer frequency, TF over GST control)","1.4 fold enrichment (6-mer frequency, TF over GST control)","1.2 fold enrichment (6-mer frequency, TF over GST control)","1.19 fold enrichment (6-mer frequency, TF over GST control)","1.44 fold enrichment (6-mer frequency, TF over GST control)","1.17 fold enrichment (6-mer frequency, TF over GST control)"
CTTCAG,"1.26 fold enrichment (6-mer frequency, TF over GST control)","1.21 fold enrichment (6-mer frequency, TF over GST control)","1.23 fold enrichment (6-mer frequency, TF over GST control)","1.26 fold enrichment (6-mer frequency, TF over GST control)","1.34 fold enrichment (6-mer frequency, TF over GST control)","1.41 fold enrichment (6-mer frequency, TF over GST control)","1.23 fold enrichment (6-mer frequency, TF over GST control)","1.39 fold enrichment (6-mer frequency, TF over GST control)","1.16 fold enrichment (6-mer frequency, TF over GST control)","1.33 fold enrichment (6-mer frequency, TF over GST control)"
TATCTC,"1.27 fold enrichment (6-mer frequency, TF over GST control)","1.2 fold enrichment (6-mer frequency, TF over GST control)","1.45 fold enrichment (6-mer frequency, TF over GST control)","1.21 fold enrichment (6-mer frequency, TF over GST control)","1.21 fold enrichment (6-mer frequency, TF over GST control)","1.27 fold enrichment (6-mer frequency, TF over GST control)","1.18 fold enrichment (6-mer frequency, TF over GST control)","1.16 fold enrichment (6-mer frequency, TF over GST control)","1.76 fold enrichment (6-mer frequency, TF over GST control)","1.3 fold enrichment (6-mer frequency, TF over GST control)"
TCACGC,"1.18 fold enrichment (6-mer frequency, TF over GST control)","1.15 fold enrichment (6-mer frequency, TF over GST control)","1.08 fold enrichment (6-mer frequency, TF over GST control)","1.25 fold enrichment (6-mer frequency, TF over GST control)","1.16 fold enrichment (6-mer frequency, TF over GST control)","1.34 fold enrichment (6-mer frequency, TF over GST control)","1.26 fold enrichment (6-mer frequency, TF over GST control)","1.35 fold enrichment (6-mer frequency, TF over GST control)","1.02 fold enrichment (6-mer frequency, TF over GST control)","1.13 fold enrichment (6-mer frequency, TF over GST control)"
